USP28 block = inhibitors of human USP28 deubiquitinase; Ubiquitin carboxyl-terminal hydrolase 28 (Homo sapiens), Q96RU2; purified USP28, Ub-rhodamine cleavage fluorescence, 30 min; inhibition, % at 25 µM; 47,000 tested, 3% active; AID 1645857, 2021
OTUD3 inh = inhibitors of human OTUD3 deubiquitinase | OTU domain-containing protein 3 (Homo sapiens), Q5T2D3 | purified OTUD3, Ub-rhodamine fluorescence, 2 h | inhibition, % at 25 µM | 47,000 tested, 0.7% active | AID 1645858, 2021
USP8 inh = inhibitors of human USP8 deubiquitinase. 47,000 tested, 4.2% active. inhibition, % at 20 µM. purified USP8, Ub-rhodamine cleavage fluorescence, 30 min
USP17 inh = inhibitors of human USP17 deubiquitinase. Ubiquitin carboxyl-terminal hydrolase 17-like protein 5 (Homo sapiens), A8MUK1. purified USP17, Ub-rhodamine cleavage fluorescence, 3 h. inhibition, % at 50 µM. 47,000 tested, 6.5% active. AID 1645855, 2021
Target sequence (A8MUK1 whole entry, looked up): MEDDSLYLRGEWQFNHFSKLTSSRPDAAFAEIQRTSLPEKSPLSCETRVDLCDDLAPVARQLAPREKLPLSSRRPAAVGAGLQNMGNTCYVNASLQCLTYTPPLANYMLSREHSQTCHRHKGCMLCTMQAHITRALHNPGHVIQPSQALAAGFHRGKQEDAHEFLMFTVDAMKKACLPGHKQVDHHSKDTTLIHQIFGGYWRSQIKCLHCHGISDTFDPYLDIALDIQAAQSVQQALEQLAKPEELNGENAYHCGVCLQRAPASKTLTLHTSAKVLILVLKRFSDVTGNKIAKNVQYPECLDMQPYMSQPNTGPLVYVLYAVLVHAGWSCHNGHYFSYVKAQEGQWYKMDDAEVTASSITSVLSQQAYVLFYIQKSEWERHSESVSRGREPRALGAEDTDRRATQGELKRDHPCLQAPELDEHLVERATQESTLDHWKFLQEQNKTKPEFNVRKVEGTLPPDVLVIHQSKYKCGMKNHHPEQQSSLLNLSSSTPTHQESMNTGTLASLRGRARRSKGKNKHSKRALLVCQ
USP30 inh = inhibitors of human USP30 deubiquitinase; purified USP30, Ub-rhodamine cleavage fluorescence; inhibition, % at 25 µM; 47,000 tested, 5.3% active
* marks the source's active call; other numbers are inactive results; i = inactive; . = no result given. An excerpt weighted towards active compounds, which were near 13% of everything screened. No stated cut-off is given here; in the data, active means inhibition above about 30%; inactive means the rest.

SMILES	USP28 block	OTUD3 inh	USP8 inh	USP17 inh	USP30 inh
O=C(Cn1c(=O)c2ccccc2n(CC(=O)Nc2ccc(F)c(Cl)c2)c1=O)NCc1ccco1	39*	49*	44*	62*	45*
O=C(CN1CCN(C(=O)c2cc3ccccc3o2)CC1)N1CCCCCC1	11	12	16	8	19
Cc1nc2nc(C)c(CCC(=O)NCc3ccc(F)cc3)c(C)n2n1	1	2	8	2	13
Cc1ccc(S(=O)(=O)Nc2cccc(-c3nc4cccnc4s3)c2)cc1C	17	9	20	29	47*
CC(=O)Nc1ccc(-n2cnc(C(=O)NC(C)c3ccccc3)c2)nc1 (configuration not stated)	10	7	0	64*	19
O=C(NCc1cccnc1)c1cccnc1-c1nc2ccccc2s1	6	3	1	16	13
Cc1ccc(NC(=O)CCc2nc(CSc3nc4ccccc4o3)no2)c(C)c1	5	8	-89	3	12
CCOC(=O)c1cnc(C(F)(F)F)nc1Sc1n[nH]c(-c2cccs2)n1	-5	9	9	86*	5
O=C(C1CCCC1)N1CCC(c2nc3c(nnn3Cc3ccccc3Cl)c(=O)[nH]2)CC1	19	9	14	15	39*
COc1cc(NC(=O)c2cc(-c3ccncc3)n(-c3ccccc3)n2)cc(OC)c1	40*	13	14	4	11
CCOc1ccc(-n2c(SCC(=O)N3CC(=O)Nc4ccccc43)nnc2-c2ccc(OC)cc2)cc1	35*	-9	-2	51*	17
Cc1ccc(NC(=O)Nc2ccc(C)n(CC(=O)Nc3ccccc3)c2=O)cc1	.	4	45*	89*	.
O=C(NCc1ccccc1Cl)c1ccc(-c2nnc(-c3ccccc3)o2)cc1	8	16	-4	62*	36*
O=C1CN(C(=O)COC(=O)Cc2c(Cl)cccc2Cl)c2ccccc2N1	17	0	8	-2	-5
NS(=O)(=O)c1cc(C(=O)OCC(=O)c2ccc3c(c2)OCCO3)ccc1Cl	70*	-6	-7	-28	-12
Cc1c(O)cc(O)cc1O	-4	48*	-332	54*	-167
COc1ccc(OC)c(NC(=O)CN2c3ccccc3S(=O)(=O)c3ccccc32)c1	-3	0	2	2	-12
Cc1ccc(NC(=O)CSc2nc3ncccc3[nH]2)c(C)c1	-6	-9	-11	-12	-37
O=C(NCc1ccccn1)c1nnn(-c2ccc(F)cc2)c1-c1ccncc1	6	9	-11	0	13
Cc1ccc(NC(=O)CSc2ccccc2C(=O)Nc2ccc3c(c2)NC(=O)C(C)O3)cc1 (configuration not stated)	-1	-8	37*	13	-36
N#Cc1ccc(N2CCC(C(=O)Nc3nc4ccccc4s3)CC2)nc1	-36	-30	-2	-44	-164
c1cc(-c2noc(C3CCCCC3)n2)cc(N2CCOCC2)n1	2	0	8	4	6
CC(NC(=O)c1ccccc1)c1nc2ccccc2n1CC(=O)Nc1ccc(C#N)cc1 (configuration not stated)	0	0	78*	7	-1
CCc1nnc2c(NC(=O)Cc3ccc(OC)c(Cl)c3)cccn12	47*	3	1	-6	-33
CCOC(=O)C1CCN(C(=O)c2ccc3c(=O)n(-c4ccccc4)c(=O)[nH]c3c2)CC1	0	-2	0	-1	10
SMILES	USP28 block	OTUD3 inh	USP8 inh	USP17 inh	USP30 inh
COc1cc2cc(C(=O)NCC(=O)Nc3nc4ccccc4s3)n(C)c2cc1OC	5	4	3	33*	19
COc1ccc(S(=O)(=O)n2c(SCC(=O)Nc3ccc(Oc4ccccc4)cc3)nc3ccccc32)cc1	45*	2	-24	15	-72
COc1cc(OC)cc(C(=O)Nc2ccc3oc(-c4ccc5ccccc5c4)nc3c2)c1	0	14	16	33*	-19
COc1ccccc1CNC(=O)c1cccc2cccnc12	24	7	14	11	21
CCc1ccccc1NS(=O)(=O)c1cc(C(=O)N2CCCC2)n(C)c1C	-16	-4	0	-2	-1
COc1cc(OC)c(N(C)S(=O)(=O)c2cccc(C(=O)OCC(=O)Nc3ccccc3C(C)=O)c2)cc1Cl	-14	-10	-6	-23	-15
COc1ccc(NC(=O)Cn2cc(S(=O)(=O)Cc3ccccc3)c3ccccc32)c(OC)c1	16	2	33*	19	4
Cc1cccc(NC(=O)CCn2cnc3c2c(=O)n(C)c(=O)n3C)c1	-4	0	-1	0	1
Cn1c(=O)c2c(nc(N3CCN(C(=O)c4ccco4)CC3)n2CCSc2nnnn2-c2ccccc2)n(C)c1=O	12	8	-3	2	37*
O=C(Oc1cccc(NC2=NS(=O)(=O)c3ccccc32)c1)c1ccc(S(=O)(=O)N2CCCCC2)cc1	.	0	7	52*	.
Cc1ccc(CNC(=O)Cn2c(N3CCCCC3)nc(C)cc2=O)cc1	23	16	9	41*	36*
Cc1cc(C(=O)NCC2CCCO2)c2cccc(C)c2n1 (configuration not stated)	-7	-10	-27	-32	-50
O=C(COc1ccc(F)cc1)Oc1ccc(-n2cnnn2)cc1	20	16	14	5	30*
Cc1cccc(NC(=O)Cn2cnc(-c3noc(-c4ccccc4)n3)c2)c1C	39*	37*	73*	18	44*
CCc1nc2c(NC(=O)Cc3cccnc3)cccn2n1	-14	-2	-7	-6	-18
CC(C)CC1NC(=O)C2CC(O)CN2C1=O (configuration not stated)	20	13	12	19	37*
O=C(COc1ccccc1-c1nnc(-c2ccccc2)o1)NCc1ccccc1Cl	-2	0	-47	-6	-3
Cc1ccccc1NC(=O)Nc1ccccc1OCc1cc(=O)n2cccc(C)c2n1	28	40*	46*	47*	43*
O=C1c2[nH]nc(-c3ccccc3O)c2C(c2ccc(F)cc2)N1Cc1ccco1 (configuration not stated)	52*	13	71*	39*	52*
CC(C)C[C@H](NC(=O)[C@@H](Cc1ccccc1)n1c(=O)[nH]c2ccccc2c1=O)C(=O)N[C@H](Cc1ccccc1)C(=O)O	7	0	-34	8	10
Cc1ccc2c(c1)c(=O)c(C(=O)c1ccc(F)cc1)cn2CC(=O)Nc1ccc2c(c1)OCCO2	8	1	-6	70*	-2
